The values that follow come from PubChem BioAssay (NCI).

Each structure is given as a SMILES string. This is part of a sample that, as a whole, favours compounds with a hit. Of some 83,000 tested, about 20% had one in any assay.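 Method: cells in 96-well plates; compound added at one concentration; 48 h incubation; percent growth measured; values under 10 scored active.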 A number with no mark means an inactive call. Calls of active or inactive are those of the source.

Some test systems named below: NCI-H226 lung; NCI-H322M lung; HOP-62 NSCLC; NCI-H460 lung; HOP-92 NSCLC; NCI-H522 lung; A549/ATCC NSCLC; 786-0 renal; COLO 205 colon; DU-145 prostate; K-562 leukemia; MALME-3M melanoma; MDA-MB-231 breast; RXF 393 renal; SF-268 CNS; SF-295 CNS; SF-539 CNS; UACC-257 melanoma; M14 melanoma.
What all share (test): NCI-60 one-dose screen, 48 h (100 = growth as untreated, 0 = no growth, -100 = all killed)
What all share (details): 10 µM unless noted

For `COc1cc(C2CC(c3ccc(F)cc3)=Nc3c(N)nc(N)nc3N2)ccc1Oc1nc(Nc2ccc(F)cc2)nc(N(C)C)n1` (centres undefined), the growth in the assay with NCI-H226 lung was 85.8%; in the assay with NCI-H322M lung it was 105%; in the assay on HOP-62 NSCLC, 86.3%; in the assay with NCI-H460 lung, 10.1%; with HOP-92 NSCLC it was 36.8%; in the assay with NCI-H522 lung, 60.6%. In addition, the growth was 58.5% in the assay on A549/ATCC NSCLC; 43.9% with 786-0 renal; 56.2% in the assay on COLO 205 colon; 55.8% in the assay on DU-145 prostate; 15.5% in the assay on K-562 leukemia; 52.5% with MALME-3M melanoma. For the same molecule, the growth is 44.2% in the assay on MDA-MB-231 breast; 17.2% in the assay with RXF 393 renal; 63.4% with SF-268 CNS; 40.3% with SF-295 CNS; 69.6% in the assay on SF-539 CNS; 38.7% in the assay on UACC-257 melanoma. In addition, the growth in the assay on M14 melanoma is 56.6%.

Regarding `N#Cc1ccc(C(=O)CSc2nc3c(c(Nc4ccc(S(N)(=O)=O)cc4)n2)CCC3)cc1`, the growth is 54.1% in the assay with NCI-H226 lung; 75.3% in the assay on NCI-H322M lung; 1.39% (active) in the assay on HOP-62 NSCLC; 39.6% in the assay on NCI-H460 lung; 14.1% in the assay on HOP-92 NSCLC; 44.6% in the assay with NCI-H522 lung. Besides, the growth with A549/ATCC NSCLC is 50%; in the assay on 786-0 renal, -22.3% (active); in the assay on COLO 205 colon, 87.2%; in the assay with DU-145 prostate it was 51.1%; in the assay with K-562 leukemia, 55.2%; with MALME-3M melanoma it was 48.8%. The growth in the assay on MDA-MB-231 breast was -14.3% (active); in the assay on RXF 393 renal, -18.1% (active); with SF-268 CNS, 38.3%; with SF-295 CNS, 80.4%; in the assay on SF-539 CNS it was 16.2%; in the assay on UACC-257 melanoma, 102%. The growth in the assay with M14 melanoma was 78.1%.

For the molecule `COc1cc(-c2ccc3ncnc(N4CCc5ccc(Cl)cc54)c3c2)cnc1Cl`, the growth with NCI-H226 lung is 18.8%; in the assay on NCI-H322M lung it was 15.9%; with HOP-62 NSCLC, 50.2%; in the assay on NCI-H460 lung it was 12.4%; in the assay on HOP-92 NSCLC it was -0.319% (active); in the assay on NCI-H522 lung it was 38.6%. Besides, the growth in the assay on A549/ATCC NSCLC was 34.7%; in the assay with 786-0 renal it was 14.1%; in the assay on COLO 205 colon, 32.1%; with DU-145 prostate, 10.6%; with K-562 leukemia it was 23.1%; with MALME-3M melanoma it was 34.9%. Also, the growth was 30.8% with MDA-MB-231 breast; -4.17% (active) in the assay on RXF 393 renal; 40.2% in the assay with SF-268 CNS; 35% in the assay on SF-295 CNS; 24.8% in the assay with SF-539 CNS; 59.2% in the assay on UACC-257 melanoma. Also, in the assay with M14 melanoma, the growth is 29.8%.

For `Fc1ccc(F)c(CNc2nc(SCCN3CCOCC3)nc3c2cnn3CC(Cl)c2ccc(Br)cc2)c1` (centres undefined), the growth was 16.2% in the assay with NCI-H226 lung; 75.2% with NCI-H322M lung; 6.7% (active) in the assay with NCI-H460 lung; 20.1% with HOP-92 NSCLC; 20.9% in the assay with A549/ATCC NSCLC; 17.7% in the assay on 786-0 renal. In addition, the growth is -57% (active) in the assay with COLO 205 colon; 43.3% with DU-145 prostate; 10.6% in the assay on K-562 leukemia; -30% (active) with MALME-3M melanoma; 6.86% (active) with MDA-MB-231 breast; -4.06% (active) in the assay with RXF 393 renal. The growth with SF-268 CNS is 30.1%; in the assay on SF-295 CNS, 5.06% (active); in the assay on SF-539 CNS it was 17.9%; in the assay on UACC-257 melanoma it was 6.07% (active); with M14 melanoma it was 18.1%.

As to `Fc1cccc(CNc2nc(SCCN3CCOCC3)nc3c2cnn3CC(Cl)c2ccc(Br)cc2)c1` (centres undefined), the growth with NCI-H226 lung is 27.5%; in the assay on NCI-H322M lung, 81.7%; in the assay with HOP-62 NSCLC, 44.9%; in the assay with NCI-H460 lung, 7.02% (active); with HOP-92 NSCLC, 20.3%; in the assay on NCI-H522 lung, 36.8%. Further, the growth with A549/ATCC NSCLC was 19.9%; with 786-0 renal, 20.9%; in the assay with COLO 205 colon, -9.76% (active); in the assay on DU-145 prostate, 49.9%; in the assay on K-562 leukemia, -4.59% (active); with MALME-3M melanoma, -19.6% (active). For the same molecule, the growth with MDA-MB-231 breast was 6.57% (active); in the assay with RXF 393 renal, 29.5%; in the assay on SF-268 CNS it was 35%; with SF-295 CNS, -10.5% (active); in the assay on SF-539 CNS, 10.8%; with UACC-257 melanoma, 20.1%. For the same molecule, in the assay on M14 melanoma, the growth is 28%.

Consider `O=C1Nc2cc(-c3ccc(NS(=O)(=O)c4ccc(C(F)(F)F)cc4)cc3)ccc2/C1=C/c1ccc[nH]1`, for which the growth with NCI-H322M lung is 44%; with HOP-62 NSCLC, 43.5%; in the assay with NCI-H460 lung, 5.56% (active); in the assay on HOP-92 NSCLC it was 42.8%; in the assay on NCI-H522 lung it was -18.4% (active); with A549/ATCC NSCLC, 18.7%. Besides, the growth in the assay on 786-0 renal is 40.8%; in the assay with COLO 205 colon, 23.9%; in the assay with DU-145 prostate, 40.6%; in the assay with K-562 leukemia it was 11.4%; in the assay on MALME-3M melanoma it was 63.3%; in the assay with MDA-MB-231 breast it was 66.7%. Further, the growth in the assay with RXF 393 renal is 25%; in the assay on SF-268 CNS, 55.5%; in the assay with SF-295 CNS, 17.6%; in the assay with SF-539 CNS, 42.4%; with UACC-257 melanoma, 26.3%; with M14 melanoma, 55.3%.

As to `CCCSc1nnc(-c2c(C)nc3sccn23)o1`, the growth in the assay with NCI-H226 lung was 66.6%; with NCI-H322M lung it was 73.9%; in the assay with HOP-62 NSCLC, 112%; with NCI-H460 lung, 97.9%; in the assay on HOP-92 NSCLC, 73.8%; with NCI-H522 lung, 98.7%. The growth in the assay on A549/ATCC NSCLC is 98.2%; in the assay on 786-0 renal, 92.8%; in the assay with COLO 205 colon it was 118%; with DU-145 prostate, 96.7%; in the assay on K-562 leukemia it was 88.4%; in the assay on MALME-3M melanoma, 104%. Moreover, the growth was 74.6% in the assay with MDA-MB-231 breast; 82.9% in the assay with RXF 393 renal; 89.1% with SF-268 CNS; 87.1% in the assay on SF-295 CNS; 90.9% in the assay on SF-539 CNS; 93.6% in the assay on UACC-257 melanoma. The growth in the assay on M14 melanoma is 99.6%.

On to `CCOC(=O)/C(F)=C/C1CC1C1CCN(C(=O)OC(C)(C)C)CC1` (centres undefined), for which the growth with NCI-H226 lung was 95.2%; in the assay with NCI-H322M lung, 102%; with HOP-62 NSCLC, 118%; with NCI-H460 lung, 98.1%; in the assay on HOP-92 NSCLC, 119%; with NCI-H522 lung it was 104%. Further, the growth with A549/ATCC NSCLC is 78.4%; with 786-0 renal it was 105%; with COLO 205 colon, 72.4%; in the assay with DU-145 prostate, 73.2%; in the assay on K-562 leukemia it was 76.1%; in the assay with MALME-3M melanoma it was 94%. Further, the growth with MDA-MB-231 breast was 99.3%; in the assay with RXF 393 renal, 105%; with SF-268 CNS it was 98.6%; in the assay with SF-295 CNS, 99.3%; in the assay with SF-539 CNS, 103%; in the assay with UACC-257 melanoma, 111%. Further, the growth with M14 melanoma is 106%.
